From PubChem BioAssay AID1851 (National Center for Advancing Translational Sciences (NCATS), 2009) come the findings set out here.

Each structure is given as a SMILES string. Several values for one entry are separate records, joined by “and”; a condition that tells them apart may be missing. Identical values can stand only once. Among all 16,000 compounds or so, about 5,700 (36%) were called active. Not shown: some 24% with an inconclusive outcome. Calls follow the shape of the dose curve; as a rule, active = well fitted curve in the direction sought with a large enough effect; inconclusive = small, poorly fitted or top-dose-only effect, or effect the other way; inactive = no such curve, though single readings can be large or run the other way. This is one part of the list.
% is scaled to controls: 0 for no effect and ±100 for the full control effect.

The target of this assay is Cytochrome P450 1A2 (Homo sapiens) (UniProt P05177). The experiment in a line: Cytochrome panel assay with activity outcomes. Particulars: recombinant CYP, pro-luciferin dealkylation, luminescence, p450-cyp1a2; series mostly up to 57.1 µM.
Cytochrome P450 1A2 (Homo sapiens), sequence (P05177 whole entry, looked up): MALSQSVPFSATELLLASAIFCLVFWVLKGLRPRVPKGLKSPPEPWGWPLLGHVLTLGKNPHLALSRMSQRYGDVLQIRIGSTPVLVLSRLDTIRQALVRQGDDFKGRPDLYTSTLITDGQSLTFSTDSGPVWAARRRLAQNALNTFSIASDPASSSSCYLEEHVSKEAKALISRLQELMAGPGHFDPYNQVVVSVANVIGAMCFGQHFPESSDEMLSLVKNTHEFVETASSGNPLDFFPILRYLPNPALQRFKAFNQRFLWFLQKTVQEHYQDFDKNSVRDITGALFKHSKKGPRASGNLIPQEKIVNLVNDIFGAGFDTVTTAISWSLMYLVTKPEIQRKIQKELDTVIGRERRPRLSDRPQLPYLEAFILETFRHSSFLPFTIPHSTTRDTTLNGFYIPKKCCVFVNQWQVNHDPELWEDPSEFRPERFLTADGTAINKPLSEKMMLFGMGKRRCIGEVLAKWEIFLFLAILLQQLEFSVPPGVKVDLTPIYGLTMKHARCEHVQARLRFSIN
As for `N[C@@H]1CCc2cc(O)c(O)cc2C1`, the AC50 result is “inactive”.

For `CCCc1cc2c(n1CCO)C(C)C1CN(C(=O)c3ccccc3)C(C)(C(=O)OC)C21` (configuration not stated), the AC50 entry was “inactive”.

In the case of `Cc1cc(C)nc(NC2=NCCS2)n1`, the half-maximal activity concentration (AC50) is 12.6 µM (active).

`CC[C@@H]1CN2CCc3cc(OC)c(OC)cc3[C@H]2C[C@@H]1C[C@@H]1NCCc2cc(OC)c(OC)cc21`: the AC50 entry is “inactive”.

Consider `CC(=O)OCC1=C(C(=O)O)N2C(=O)[C@@H](N)[C@@H]2SC1`, for which the AC50 result was “inactive”.

On to `O=C1CN=C(c2cccs2)c2c(sc3c2CCCC3)N1`, for which the AC50 is 15.8 µM (active).

For `COC(=O)C1=CCCN(C)C1`, the AC50 result was “inactive”.

For `COC(=O)N1CCN(C(=O)Cc2ccc(Cl)c(Cl)c2)[C@H](CN2CCCC2)C1`, the AC50 entry is “inactive”.

As for `CN1[C@H](CC(=O)c2ccccc2)CCC[C@H]1C[C@H](O)c1ccccc1`, the half-maximal activity concentration (AC50) is 15.8 µM (active).

In the case of `Clc1ccccc1-c1cncnc1NCCc1cnc[nH]1`, the concentration at half-maximal activity (AC50) is 1.58 µM (active).

As to `Cc1cccc(NC(=S)NC2CC3CCCC(C2)N3Cc2cccs2)c1` (configuration not stated), the AC50 result is “inactive”.

Consider `NC(CCl)=N[C@H]1CN2CCC1CC2`, for which the activity, negative = inhibition is -4.08% [at 11.4 µM] (inactive).

With `C[C@H](N)Cc1c[nH]c2ccc(OCc3cccs3)cc12`, the AC50 was 1.58 µM (active) and 126 nM (active).

Regarding `CC1=C(O)C(=O)[C@H]2O[C@@H]2C1=O`, the AC50 result was “inactive”.

Take `C=C1[C@@H](O)C2C=CC[C@H](C)C(=O)[C@@](C)(O)C=C[C@@H](OC(C)=O)[C@@]23C(=O)N[C@H](Cc2ccccc2)[C@@H]3[C@@H]1C` (some centres not stated): the AC50 result is “inactive”.

Consider `c1cc(CN2CC3(CCNCC3)C2)ccn1`, for which the AC50 result was “inactive”.

Regarding `C[C@]12N[C@@H](Cc3ccccc31)c1ccccc12`, the AC50 entry is “inactive”.

In the case of `NNC(=O)c1ccc(O)cc1`, the AC50 entry was “inactive”.

On to `O=c1ccc2[nH]cc(C3=CCNCC3)c2[nH]1`, for which the AC50 result is “inactive”.

As to `C=CCN1CCC2(C)c3cc(O)ccc3C[C@H]1[C@H]2C`, the AC50 entry is “inactive”.

Take `CN1[C@@H]2CC[C@H]1CC(O)C2` (some centres not stated): the activity, negative = inhibition is -12.5% [at 25.6 µM] (inactive).

As for `C[N+]1([O-])[C@@H]2CC(OC(=O)[C@@H](CO)c3ccccc3)C[C@@H]1[C@H]1O[C@H]12` (some centres not stated), the AC50 result is “inactive”.

In the case of `CCCCCCN=Cc1c(O)n(C)c(=O)n(C)c1=O`, the AC50 was 12.6 µM (active).

On to `CN(C)Cc1c[nH]c2ccccc12`, for which the AC50 entry was “inactive”.

In the case of `Cc1ccc2cc3cc(C(=O)N4CCC5(CC4)OCCO5)oc3nc2c1`, the AC50 was 2.51 µM (active).

In the case of `O=C(O)CNC(=O)[C@@H](CS)Cc1ccccc1`, the activity, negative = inhibition was -4.85% [at 25.6 µM] (inactive).

`O=C(O)[C@@H](Br)[C@H](Br)C(=O)O`: the activity, negative = inhibition was 5.86% [at 11.4 µM] (inactive).

Consider `COc1ccc(C(=O)OC2C[C@H]3CC[C@@H](C2)N3C)cc1OC` (some centres not stated), for which the AC50 entry was “inactive”.

`CNC(=O)Oc1ccc2c(c1)[C@@]1(C)CCN(C)[C@@H]1N2C`: the activity, negative = inhibition is -6.82% [at 25.6 µM] (inactive).

Take `N/C(=N\N=C/c1ccc(-c2ccc(O)c(C(=O)O)c2)o1)N[N+](=O)[O-]`: the AC50 entry was “inactive”.

Take `CCN1C[C@]2(C)CC[C@H](O)[C@@]34[C@@H]5CC6[C@@H](OC)C[C@@](O)([C@@H]5[C@@H]6O)[C@H](C[C@@H]23)[C@H]14`: the AC50 entry is “inactive”.

On to `N#Cc1ccc(CN2CCC3(CC2)CCN(C(=O)Oc2ccccc2)CC3)cc1`, for which the AC50 entry was “inactive”.

As to `C[C@H]1CC[C@@]2(NC1)O[C@@H]1C[C@@H]3[C@@H]4CC=C5C[C@@H](O)CC[C@]5(C)[C@@H]4CC[C@]3(C)[C@H]1[C@@H]2C`, the activity, negative = inhibition is -1.04% [at 11.4 µM] (inactive).

Turning to `N#CC(C#N)=Cc1ccc(O)c(O)c1`, the AC50 was 5.01 µM (active).

Regarding `NC(N)=NS(=O)(=O)c1ccc(N)cc1`, the AC50 result is “inactive”.

Turning to `O=C1Nc2ccc(I)cc2/C1=C/c1cc(Br)c(O)c(Br)c1`, the AC50 was 0.794 µM (active).

As to `C[C@H]1[C@H](NC(=O)/C(=N/OC(C)(C)C(=O)O)c2csc(N)n2)C(=O)N1S(=O)(=O)O` (stereo in doubt), the activity, negative = inhibition is -4.29% [at 25.6 µM] (inactive).

Regarding `CCCN1CCC[C@H](c2cccc(O)c2)C1`, the AC50 result was “inactive”.

In the case of `NC(N)=Nc1ccc2[nH]c3c(c2c1)C[C@]1(O)[C@@H]2Cc4ccc(O)c5c4[C@]1(CCN2CC1CC1)[C@@H]3O5`, the AC50 entry is “inactive”.

As for `O=C(O)[C@@H]1C[C@H]1[C@@H](NP(=O)(c1ccccc1)c1ccccc1)c1ccccc1`, the AC50 entry was “inactive”.

Consider `Oc1ccc2[nH]cc(CCCCN3CC=C(c4ccccc4)CC3)c2c1`, for which the AC50 is 31.6 µM (active).

As to `COCCCNC(=S)NC1CC2CCCC(C1)N2Cc1cccs1` (configuration not stated), the AC50 entry was “inactive”.

Turning to `CC[C@]1(c2cccc(O)c2)CCCCN(C)C1`, the AC50 entry is “inactive”.

Regarding `C[N+](C)(C)CCCCCCCCCC[N+](C)(C)C`, the AC50 entry was “inactive”.

For the compound `CCOC(C(=O)OCCCN(CC)CC)(c1ccccc1)c1ccccc1`, the AC50 result is “inactive”.

With `C=CCN1C[C@@H](C)N([C@H](c2ccc(C(=O)N(CC)CC)cc2)c2cccc(OC)c2)C[C@H]1C`, the AC50 entry is “inactive”.

Take `CC(C)(C)NC[C@H](O)c1ccccc1Cl`: the AC50 result is “inactive”.

On to `CC(C)CN1CCC2(CC1)CCN(C(=O)Oc1ccccc1)CC2`, for which the AC50 result is “inactive”.

With `COc1cc(CNC(=O)CCCC/C=C\C(C)C)ccc1O`, the AC50 was 1.58 µM (active).

Take `NP(N)(=O)NC(=O)c1ccc(F)cc1`: the AC50 entry is “inactive”.

On to `NCCc1c[nH]c2ccc(C(N)=O)cc12`, for which the AC50 was 6.31 µM (active) and 1.26 µM (active).

Turning to `CC[N@+]1(C)CCC[C@@H](OC(=O)C(O)(c2ccccc2)c2ccccc2)C1`, the AC50 result was “inactive”.
